HT1080NT lethal: qHTS for induction of synthetic lethality in tumor cells producing 2HG: qHTS for the HT-1080-NT fibrosarcoma cell line. HT-1080-NT fibrosarcoma viability, CellTiter-Glo ATP luminescence, 48 h. Potency, µM (titrated, usually from 46.1 µM), without a hit: at the top dose activity, negative = less viability, most hits filed as cytotoxic. 360,000 compounds, 1.6% hits;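 also: NT is the 2HG producing partner of a matched IDH1 knockdown line; potency is read from the fitted curve at half-maximal effect; 0% = DMSO-treated cells and -100% = media-only wells without cells; nearly all actives have a fitted effect of over 55% in size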
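750 cells/well, RPMI + 5% FBS; 2 h settle, compound pin-transfer, 48 h at 37 degrees C. CellTiter-Glo 10 min RT, luminescence. Normalized to DMSO and media-only wells.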
DT40 TDP1 no CPT: qHTS for Inhibitors of human tyrosyl-DNA phosphodiesterase 1 (TDP1): qHTS in cells in absence of CPT | 420,000 compounds, 15% hits | Potency, µM (series often up to 46.2 µM), without a hit: top-dose activity change, negative = growth inhibition, actives largely listed as inhibitors | DT40 Tdp1-/- hTDP1 cells, no CPT, ATP luminescence, 48 h; also: potency is read from the fitted curve at half-maximal effect; nearly all actives have a fitted effect of over 55% in size
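Compound effects on proliferation are scored in DT40 Tdp1-/-;hTDP1 cells in the absence of CPT. ATP levels (CellTiter-Glo luminescence) are recorded after a ≥48 hr, 37 °C incubation.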
HT1080 IDH1KD tx: qHTS for induction of synthetic lethality in tumor cells producing 2HG: qHTS for the HT-1080-IDH1KD cell line; HT-1080 IDH1 knockdown viability, ATP luminescence, 48 h; Potency, µM (doses to about 46.1 µM), without a hit: top-dose activity, negative = toxicity, most hits filed as cytotoxic; 360,000 compounds, 2% hits; AID 686971, 2013;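 also: potency is read from the fitted curve at half-maximal effect; 0% = DMSO wells and -100% = cell-free medium wells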
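Cytotoxicity counter-line: IDH1KD HT-1080, 48 h, CellTiter-Glo. Curves classed by r2, magnitude and activity.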
DT40 TDP1 CPT: qHTS for Inhibitors of human tyrosyl-DNA phosphodiesterase 1 (TDP1): qHTS in cells in presence of CPT; chicken DT40 Tdp1-/-;hTDP1 cells + 20 nM CPT, ATP luminescence, 48 h; Potency, µM (titrated, usually from 46.2 µM), for the others: top-dose activity change, negative = growth inhibition, actives largely listed as inhibitors; 420,000 compounds, 12% hits; AID 686979, 2013; also: potency is read from the fitted curve at half-maximal effect; nearly all actives have a fitted effect of over 55% in size
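Chicken DT40 Tdp1-/- cells stably complemented with human TDP1 were seeded at 400 cells/well in medium containing 20 nM camptothecin, exposed to pin-transferred compounds, and grown at 37 °C for at least 48 hr. Viability was read as ATP luminescence.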
ALOX12 inh: Primary qHTS assay for inhibitors of human arachidonate 12S-lipoxygenase (ALOX12): Round 2; Potency, µM (titrated, usually from 108 µM), for the others: top-dose activity change, negative = inhibition, hits mostly inhibitors; purified 12hLO, xylenol orange hydroperoxide absorbance; AID 1671190, 2021; Polyunsaturated fatty acid lipoxygenase ALOX12 (Homo sapiens), P18054; 580,000 compounds, 1.1% hits; also: potency is read from the fitted curve at half-maximal effect
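Hydroperoxide product was detected by ferrous iron/xylenol orange as the 573 to 405 nm absorbance ratio. Arachidonic acid at 40 uM (final) was turned over for 30 min at room temperature by 150 nM human 12hLO, pH 7.0 Hepes buffer, after 15 min compound preincubation.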
IL-1B inflam inh: qHTS for Inhibitors of Inflammasome Signaling: IL-1-beta AlphaLISA Primary Screen | THP-1 LPS/ATP IL-1B secretion, AlphaLISA, 16 h; hits give low values | activity change, % at 57.5 µM | 360,000 compounds, 4.7% hits; in the data active = activity change below about -50%; inconclusive = mostly about -30% to -49%
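THP-1 cells pretreated 1 hr with compounds (up to 57.5 uM final), then stimulated with LPS (250 ng/mL final) plus ATP (1.25 mM final); secreted IL-1B measured by AlphaLISA after 16 hr, decreased signal indicating inhibition.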
* marks the source's active call; other numbers are inactive results; ? = inconclusive; . = no result given; [ ] = remark or other dose. The entries come from a sample that favours hits as a whole. Unless noted, calls follow the shape of the dose curve; as a rule, active = well fitted curve in the direction sought with a large enough effect; inconclusive = small, poorly fitted or top-dose-only effect, or another doubt; inactive = no such curve, though single readings can be large; an effect the other way counts as inactive or inconclusive. Unless noted, % is scaled to controls: 0 for no effect and ±100 for the full control effect.

SMILES	HT1080NT lethal	DT40 TDP1 no CPT	HT1080 IDH1KD tx	DT40 TDP1 CPT	ALOX12 inh	IL-1B inflam inh
CCOc1ccccc1NC(=O)CSc1nc2cc(OC)c(OC)cc2c2nc(-c3ccccc3)nn12	.	7%	.	39%	0%	.
Cc1ccc2nc(/N=C(\N)NC(=O)N3c4ccccc4Sc4ccccc43)nc(C)c2c1	4%	9.2µM*	-2%	?	?	5
COC(=O)c1ccc2nc(C3CCCCC3)c(Cc3ccccc3)n2c1	?	9.2µM*	?	16µM*	?	20
COc1cccc(OCc2cc(C3Nc4ccccc4C(=O)N3Cc3ccco3)ccc2OC)c1 (configuration not stated)	-1%	?	0%	?	-26%	-27
CC(C)N(C)C(=O)CN1C(=O)C2(CCNCC2)Nc2ccccc21	.	.	.	.	-29%	.
CCCC(=O)Nc1sc(C)c(C)c1C(=O)Nc1cccc(C)c1	7%	-7%	-3%	-13%	4%	-59*
CCCN1CCc2c(sc(NC(=S)NC(=O)c3ccccc3)c2C#N)C1	-11%	?	-8%	21µM*	?	0
O=C(/C=C/c1cccc2ccccc12)NC1CCCCC1	.	.	.	.	0%	.
O=C(NC1CCN(C(=O)N2CC3CC(C2)[C@H]2CCCC(=O)N2C3)CC1)c1n[nH]c(=O)c2ccccc12 (some centres not stated)	.	.	.	.	-1%	.
Cc1ccc(NC2=N[C@H]3[C@@H](O)[C@H](O)C[C@H](C(=O)N4CCC(C(N)=O)CC4)[C@H]3S2)cc1	.	.	.	.	18%[176 µM]	.
CCOC(=O)c1ccc(NC(=O)CN2C(=O)NC3(CCCCCCC3)C2=O)cc1	?	?	?	15µM*	6%	0
COC(=O)[C@]1(Cc2ccccc2)N[C@H](c2ccc(-c3cccc(Cl)c3)c(OC)c2)[C@@H]2C(=O)N(C)C(=O)[C@@H]21	-11%	10µM*	-22%	13µM*	40µM*	?
CCOc1ccccc1NC(=O)N1CCC(n2c(C)nc3cccnc32)CC1	.	4%	.	0%	-17%	.
CN(Cc1cc2ccccc2[nH]c1=O)C(=O)c1cccs1	15%	-32%	-1%	5%	6%	-2
C=CCn1c(-c2cccs2)nc2ccccc21	2%	21µM*	-2%	-23%	20%	-20
COCC1CN(C(=O)c2ccc3cc[nH]c3c2)CC12CCOCC2 (configuration not stated)	.	.	.	.	9%	.
COC(=O)c1cc(OCc2ccccc2C#N)cc(C(=O)OC)c1	.	.	.	.	15%	.
CCCc1c(-c2cccc(Br)c2)ncn1Cc1cccc(-c2ccccc2)c1	?	21µM*	?	16µM*	3.5µM*	20
CCOc1ccc(S(=O)(=O)N2CCC(n3c(C)nc4cccnc43)CC2)cc1	.	12µM*	.	21µM*	-3%	.
CC(C)(C)c1ccc(NC(=O)C2CCCN2S(=O)(=O)c2ccc(F)cc2)cc1 (configuration not stated)	.	.	.	.	-1%	.
CC(=O)N1CCC2(CC1)CN(C(c1ccccc1)c1ccccc1)C2	.	?	.	1%	-3%[57.4 µM]	.
COc1ccc(Cc2nc3ccc(C(=O)NC4CCOC4)cc3o2)cc1OC (configuration not stated)	-1%	?	-9%	12µM*	-3%	2

Source: PubChem BioAssay (National Center for Advancing Translational Sciences (NCATS))
